Results on 18 compounds are retold here after PubChem BioAssay (NCATS).

Test [1] in a line: qHTS of pediatric cancer cell lines to identify multiple opportunities for drug repurposing: Primary screen for A673 cells (AID 1347092). Note: potency is the fitted concentration of half-maximal effect; nearly all actives have a fitted effect of over 45% in size. Summed up:
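Cell viability of A673 measured by CellTiter-Glo ATP luminescence after 48 hours compound exposure. Dilution series spanned 0.78 nM to 46 µM (MIPE, 11-point) or 0.59 nM to 46 µM (NPC, 8-point); bortezomib 2.3 uM positive control.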
Background: In qHTS, concentration-response curves come from the screen itself.

Test [2] in a line: qHTS of pediatric cancer cell lines to identify multiple opportunities for drug repurposing: Primary screen for SK-N-MC cells (AID 1347093). Note: potency is the fitted concentration of half-maximal effect. Summed up: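 Metabolically active cells were quantified by ATP-dependent luminescence (CellTiter-Glo, 15 min at room temperature) following 48 h treatment. Cells had been plated at 500-1,000 per well and settled for 5 h beforehand.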
Test [3] in a line: qHTS of pediatric cancer cell lines to identify multiple opportunities for drug repurposing: Primary screen for BT-37 cells (AID 1347094). Note: potency is the fitted concentration of half-maximal effect. Summed up:
(§1)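 Luminescence from CellTiter-Glo served as readout of metabolically active cells after 48 h compound exposure. Titrations: MIPE 11-point, from 0.78 nM; NPC 8-point, from 0.59 nM (final). Concentration-response curves came straight from the primary screen.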

The nature of test [4]: qHTS of pediatric cancer cell lines to identify multiple opportunities for drug repurposing: Primary screen for NB-EBc1 cells (AID 1347095). Note: potency is the fitted concentration of half-maximal effect. Summed up: as §1
Test [5] is described as follows: qHTS of pediatric cancer cell lines to identify multiple opportunities for drug repurposing: Primary screen for U-2 OS cells (AID 1347096). Note: nearly all actives have a fitted effect of over 50% in size. Summed up: (§2)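 Cells (500-1,000/well) in growth media were settled 5 h at 37 degrees C, then given compounds for 48 h. Viability was read as CellTiter-Glo luminescence. Primary runs used MIPE at 11 points (0.78 nM-46 µM) and NPC at 8 points (0.59 nM-46 µM); follow-ups used 11 points.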

Test [6] is described as follows: qHTS of pediatric cancer cell lines to identify multiple opportunities for drug repurposing: Primary screen for Saos-2 cells (AID 1347097). Note: nearly all actives have a fitted effect of over 40% in size. Note: potency is the fitted concentration of half-maximal effect. The method in brief:
as §1

Test [7] in a line: qHTS of pediatric cancer cell lines to identify multiple opportunities for drug repurposing: Primary screen for NB1643 cells (AID 1347099). Note: nearly all actives have a fitted effect of over 50% in size. Note: potency is the fitted concentration of half-maximal effect. The method in brief:
as §1

Test [8] in a line: qHTS of pediatric cancer cell lines to identify multiple opportunities for drug repurposing: Primary screen for LAN-5 cells (AID 1347100). Note: potency is the fitted concentration of half-maximal effect. Summed up: as §2
The nature of test [9]: qHTS of pediatric cancer cell lines to identify multiple opportunities for drug repurposing: Primary screen for Rh18 cells (AID 1347102). Note: nearly all actives have a fitted effect of over 65% in size. Note: potency is the fitted concentration of half-maximal effect. The method in brief:
as §2

Test [10] is described as follows: qHTS of pediatric cancer cell lines to identify multiple opportunities for drug repurposing: Primary screen for RD cells (AID 1347104). Note: nearly all actives have a fitted effect of over 55% in size. Note: potency is the fitted concentration of half-maximal effect. Summed up:
as §1

The nature of test [11]: qHTS of pediatric cancer cell lines to identify multiple opportunities for drug repurposing: Primary screen for BT-12 cells (AID 1347101). Note: nearly all actives have a fitted effect of over 25% in size. Note: potency is the fitted concentration of half-maximal effect. Summed up: (§3)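 Cells (500-1,000/well) rested 5 h, then received compounds for 48 h; metabolically active cells were measured by CellTiter-Glo luminescence. Final concentrations spanned up to 46 µM (MIPE, 11-point) or 0.59 nM-46 µM (NPC, 8-point) in primary screens, 11-point in follow-ups.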

The nature of test [12]: qHTS of pediatric cancer cell lines to identify multiple opportunities for drug repurposing: Primary screen for OHS-50 cells (AID 1347103). Note: nearly all actives have a fitted effect of over 40% in size. Note: potency is the fitted concentration of half-maximal effect. Summed up: as §3
Test [13] is described as follows: qHTS of pediatric cancer cell lines to identify multiple opportunities for drug repurposing: Primary screen for MG 63 (6-TG R) cells (AID 1347105). Note: nearly all actives have a fitted effect of over 50% in size. Note: potency is the fitted concentration of half-maximal effect. Summed up: as §1
Test [14] is described as follows: qHTS of pediatric cancer cell lines to identify multiple opportunities for drug repurposing: Primary screen for control Hh wild type fibroblast cells (AID 1347106). Note: nearly all actives have a fitted effect of over 55% in size. Note: potency is the fitted concentration of half-maximal effect. Summed up: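 Viability after 48 h compound treatment at 37C, 500-1,000 cells/well, read as ATP luminescence with CellTiter-Glo. Primary screens used 11-point (MIPE, 0.78 nM-46 µM) or 8-point (NPC, 0.59 nM-46 µM) final concentrations; follow-up screens used 11-point dilutions.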

Test [15] is described as follows: qHTS of pediatric cancer cell lines to identify multiple opportunities for drug repurposing: Primary screen for Rh30 cells (AID 1347107). Note: series mostly up to about 46 µM; nearly all actives have a fitted effect of over 75% in size. The method in brief: as §2
Test [16] in a line: qHTS of pediatric cancer cell lines to identify multiple opportunities for drug repurposing: Confirmatory screen for NB1643 cells (AID 1347109). Note: nearly all actives have a fitted effect of over 45% in size. Note: potency is the fitted concentration of half-maximal effect. The method in brief: as §2
A short description of test [17]: qHTS of pediatric cancer cell lines to identify multiple opportunities for drug repurposing: Primary screen for SJ-GBM2 cells (AID 1347091). The method in brief:
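Eight- or eleven-point concentration series, 48 h treatment at 37 degrees C in growth media; readout CellTiter-Glo luminescence. Potency and efficacy were taken from the concentration-response curves.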

Test [18] in a line: qHTS of pediatric cancer cell lines to identify multiple opportunities for drug repurposing: Primary screen for Rh41 cells (AID 1347108). Note: nearly all actives have a fitted effect of over 70% in size. Note: potency is the fitted concentration of half-maximal effect. Summed up: as §1
The nature of test [19]: qHTS of pediatric cancer cell lines to identify multiple opportunities for drug repurposing: Primary screen for SK-N-SH cells (AID 1347098). Note: nearly all actives have a fitted effect of over 65% in size. Note: potency is the fitted concentration of half-maximal effect. The method in brief: as §3

Inconclusive results are not listed. The source made the active and inactive calls. Calls come from the whole dose curve; as a rule, active = well fitted curve in the direction sought with a large enough effect; inconclusive = small, poorly fitted or top-dose-only effect, or another doubt; inactive = no such curve, though single readings can be large; an effect the other way counts as inactive or inconclusive.

`NCc1c[nH]c(=S)n1[C@H]1CCc2c(F)cc(F)cc2C1`: the Potency in test [1] is 18.7 µM (active); in [2] it was 10.5 µM (active); in test [3] it was 30.6 µM (active); in test [4], 23.5 µM (active); in test [6] it was 18.7 µM (active); in [7], 9.35 µM (active). Moreover, the Potency was 23.5 µM (active) in [8], 16.6 µM (active) in [9] and 33.2 µM (active) in test [10]. For the same compound, the Potency result in test [5] is “inactive”.
Consider `CCC[C@H](Nc1nc(-c2ccc(NC(=O)NCC)c(OC)c2)ncc1C)c1cccnc1`, for which the Potency in [1] is 0.0187 µM (active); in test [2], 0.0118 µM (active); in test [3] it was 0.0137 µM (active); in [4], 0.0066 µM (active); in [8], 0.0105 µM (active); in test [11] it was 0.0109 µM (active). For the same compound, the results for the Potency in test [12] and in [16] were 0.0137 µM (active) and 0.165 µM (active), respectively. The Potency entry in [9], in [13], in [14] and in [15] was “inactive” throughout.
As to `Cc1cc(-c2ncc(CC(=O)Nc3ccc(-c4cnccn4)cn3)cc2C)ccn1`, the Potency result in test [17], in test [5], in test [9], in [13] and in test [18] was “inactive” in each case. The Potency was 16.6 µM (active) in test [2], 6.85 µM (active) in test [11] and 5.44 µM (active) in [12].
In the case of `COc1ccc(Cn2ccc3ccc(C(=O)NO)cc32)cc1`, the Potency in [1] is 14.8 µM (active); in [2] it was 5.9 µM (active); in [4], 8.33 µM (active); in [19], 21.5 µM (active); in test [7], 14.8 µM (active); in test [8], 20.9 µM (active). For the same compound, the Potency result in test [6], in test [9], in [13] and in test [14] was “inactive” each time.
Regarding `OCCn1cc(-c2ccc3c(c2)CCC3=NO)c(-c2ccncc2)n1`, the Potency result in test [17], in [4], in test [5], in test [6], in [8] and in [9] was “inactive” each time. The Potency result in [12], in test [13], in test [18] and in test [16] was “inactive” in each case. The Potency in test [7] is 11.8 µM (active).
Regarding `C[C@@H]1[C@H](C)CC[C@]2(C(=O)O)CC[C@]3(C)C(=CC[C@@H]4[C@@]5(C)CC[C@H](O)C(C)(C)[C@H]5CC[C@]43C)[C@@H]12`, the Potency in test [2] was 0.429 µM (active); in [4], 13.6 µM (active); in test [19] it was 17.5 µM (active). Also, the Potency result in test [3], in test [5], in [11], in test [9], in test [10] and in [13] was “inactive” in each case. Besides, the Potency entry in [14] and in test [15] was “inactive” throughout.
With `CC1(C)C(N(O)C(=O)Nc2ccc(Cl)cc2)N(c2ccc(Cl)cc2)C(=O)N1CC(=O)NN=CC=Cc1ccc([N+](=O)[O-])o1` (configuration not stated), the Potency in test [1] is 23.5 µM (active); in test [7], 20.9 µM (active); in [9], 20.9 µM (active); in test [10], 29.6 µM (active); in [18], 14.8 µM (active). In addition, the Potency entry in test [5] is “inactive”.
With `C=C1[C@H](n2cnc3c(=O)[nH]c(N)nc32)C[C@H](O)[C@H]1CO`, the Potency was 0.0187 µM (active) in [2], 21.7 µM (active) in [3] and 8.63 µM (active) in [12]. The Potency entry in test [5], in [19], in [7], in test [14], in test [15] and in [18] was “inactive” each time. Also, in [16], the Potency result is “inactive”.
Turning to `COc1cc2c(cc1OC)[C@@H]1Cc3ccc(OC)c(OC)c3CN1CC2`, the Potency result in [2], in test [5], in test [9], in test [12], in test [10] and in test [13] was “inactive” in each case. Further, in [15], the Potency result was “inactive”. Further, in test [8], the Potency was 10.5 µM (active).
For `CN(C)S(=O)(=O)c1ccc2c(c1)C(=Cc1cc3c([nH]1)CCCC3)C(=O)N2`, the Potency was 3.72 µM (active) in test [2], 3.83 µM (active) in [19] and 2.35 µM (active) in test [8]. In addition, the Potency entry in test [5], in test [9] and in test [13] was “inactive” in each case.
For `Cc1csc(-c2nnc(Nc3ccc(Oc4ncccc4-c4ccnc(N)n4)cc3)c3ccccc23)c1`, the Potency is 14.8 µM (active) in test [1], 0.0037 µM (active) in [2] and 0.001 µM (active) in [8]. Besides, the Potency result in test [5], in [9], in [13] and in test [15] was “inactive” throughout.
For `O=C(Nc1cccc(C(F)(F)F)c1)Nc1cc(S(=O)(=O)NC2CC2)ccc1-c1ccsc1`, the Potency in test [4] is 23.5 µM (active); in test [6], 29.6 µM (active); in [10], 29.6 µM (active). For the same compound, the Potency result in test [5], in [19], in [9] and in [14] was “inactive” each time.
On to `COc1cc2c(cc1Cc1cccc(Cl)c1F)c(=O)c(C(=O)O)cn2[C@H](CO)C(C)C`, for which the values for the Potency in [3], in test [7] and in test [12] were 13.7 µM (active), 23.5 µM (active) and 27.3 µM (active), respectively. In addition, the Potency entry in test [19] and in [14] was “inactive” each time.
Turning to `COc1c(C)c2c(c(O)c1CC=C(C)CCC(=O)O)C(=O)OC2`, the Potency in test [2] is 1.18 µM (active); in [3] it was 1.53 µM (active); in test [4] it was 0.743 µM (active); in [8], 3.32 µM (active). In addition, the Potency result in test [6], in test [15] and in test [18] was “inactive” throughout.
Take `C[C@@]1(C(=O)Nc2ccc(F)nc2)CCCN1c1nc(Nc2cc(C3CC3)[nH]n2)c2cccn2n1`: the Potency in [1] is 0.0935 µM (active); in test [4] it was 0.0264 µM (active); in test [6], 1.05 µM (active); in [19] it was 1.92 µM (active); in test [7] it was 0.0935 µM (active); in test [9], 16.6 µM (active). The Potency in test [12] is 0.968 µM (active); in test [13], 11.8 µM (active); in test [14] it was 20.9 µM (active); in test [16], 0.293 µM (active). The Potency result in test [5] and in [11] was “inactive” throughout.
Take `O=C1NC(=O)C(=Cc2ccc(-c3ccc(F)cc3O)o2)S1`: the Potency is 23.5 µM (active) in test [2], 5.26 µM (active) in test [4] and 1.72 µM (active) in test [12]. Besides, the Potency result in test [7], in test [8], in test [9], in test [14] and in test [18] was “inactive” in each case.
Take `COc1cc([C@H]2Oc3cc([C@H]4Oc5cc(O)cc(O)c5C(=O)[C@H]4O)ccc3O[C@H]2CO)ccc1O`: the Potency in [1] and in [7] was 23.5 µM (active) throughout. In addition, the Potency result in test [3], in test [5], in [6], in [9], in [12] and in test [14] was “inactive” throughout.
Turning to `O=S(=O)(NCCNCC=Cc1ccc(Br)cc1)c1cccc2cnccc12`, the Potency in test [1] was 11.8 µM (active); in [4] it was 16.6 µM (active); in test [6] it was 16.6 µM (active); in test [19], 19.2 µM (active); in test [8], 20.9 µM (active); in [11], 21.7 µM (active). Moreover, the Potency is 16.6 µM (active) in test [9], 7.69 µM (active) in test [12], 18.7 µM (active) in [10] and 14.8 µM (active) in test [13]. In addition, in [14], the Potency entry is “inactive”.
